Data as given in PubChem BioAssay (EPA / NIEHS).
Calls of active or inactive are those of the source. How the source made its calls: active means hit-call score of the fitted dose curve at least 0.9, where 1 is the maximum; inactive means score below 0.9.

test system: not listed separately; test: ATG_SREBP_CIS: Attagene CIS-FACTORIAL HepG2 Assay for human Sterol Regulatory Element Binding (SREBP) (AID 2282962); details: HepG2 Attagene cis-factorial SREBP reporter, mRNA; actives raise or lower the signal
Summary of the method: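 Endogenous SREBP activity read as cis-element-driven reporter transcript in transiently transfected HepG2, 24 h post-dosing; quantified via RT-PCR plus capillary electrophoresis of fluorescent fragments. Gain or loss of signal fitted relative to DMSO baseline.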

| SMILES | outcome | AC50 |
| --- | --- | --- |
| NC(N)=NC(N)=NCCc1ccccc1 | inactive | – |
| CN1CCc2cccc3c2[C@H]1Cc1ccc(O)c(O)c1-3 | – | 13.3 µM (active) |
| CCC(=O)OC/C=C(\C)CCC=C(C)C | inactive | – |
| C/C=C(\C)C(=O)OC/C=C(\C)CCC=C(C)C | – | 61.3 µM (active) |
| S=c1[nH][nH]c(=S)s1 | inactive | – |
| O=C1OC2(c3ccc(O)cc3Oc3cc(O)ccc32)c2ccccc21 | inactive | – |
| CC(C)Cc1ccc(C(C)C(=O)O)cc1 (stereo not drawn) | inactive | – |
| NC(=O)c1cnccn1 | inactive | – |
| CC1=CC(C)C(C=O)C(C)C1 (stereo not drawn) (tested in a mixture with another compound) | inactive | – |
| CC(C)(C)C1CCC(O)CC1 (stereo not drawn) | inactive | – |
| CCCCOC(=O)C(C)OC(=O)CCC (stereo not drawn) | inactive | – |
| O=C(O)c1ccc(C(=O)O)c(C(=O)O)c1 | inactive | – |
| CC(CCO)CC(C)(C)C (stereo not drawn) | inactive | – |
| O=S(=O)(O)CCCN1CCOCC1 | inactive | – |
| CCO[Si](CCC#N)(OCC)OCC | inactive | – |
| C=C(C)C(=O)OCCC(C)OC(=O)C(=C)C (stereo not drawn) | inactive | – |
| CC(=O)N(C)C | inactive | – |

| SMILES | outcome | AC50 |
| --- | --- | --- |
| O=c1cc(-c2ccc(O)cc2)oc2cc(O)cc(O)c12 | inactive | – |
| CC1=CC(O)CC(C)(C)C1 (stereo not drawn) | inactive | – |
| CCC(=O)OCC=Cc1ccccc1 | inactive | – |
| CCCCC1CCCCC(=O)O1 (stereo not drawn) | inactive | – |
| CCCCCCCCCO | inactive | – |
| CC(C)(O)CCc1ccccc1 | inactive | – |
| CN(C)CCC=C1c2ccccc2CCc2ccccc21 | inactive | – |
| CCOC(=O)COC(=O)c1ccccc1C(=O)OCC | inactive | – |
| O=C(O)CS | inactive | – |
| CC(C)(CO)CO | inactive | – |
| CCCCOCCOCCO | inactive | – |
| Brc1cc(Br)cc(Br)c1 | inactive | – |
| CC(C)Cc1ccccc1 | inactive | – |
| COc1ccc(OC)cc1 | inactive | – |
| Nc1ccc(O)c(N)c1 | inactive | – |
| CCCC1CCC(=O)CC1 | inactive | – |
| N=C1N=C(N)c2ccccc21 | inactive | – |

biological target: Signal transducer and activator of transcription 3 (Homo sapiens) (UniProt P40763); test: ATG_STAT3_CIS: Attagene CIS-FACTORIAL HepG2 Assay for human Signal Transducer and Activator of Transcription 3 (STAT3) (AID 2282963); details: HepG2, Attagene cis-factorial STAT3 reporter transcription; actives raise or lower the signal
Sequence (P40763 whole entry, looked up, the tested form may be a part): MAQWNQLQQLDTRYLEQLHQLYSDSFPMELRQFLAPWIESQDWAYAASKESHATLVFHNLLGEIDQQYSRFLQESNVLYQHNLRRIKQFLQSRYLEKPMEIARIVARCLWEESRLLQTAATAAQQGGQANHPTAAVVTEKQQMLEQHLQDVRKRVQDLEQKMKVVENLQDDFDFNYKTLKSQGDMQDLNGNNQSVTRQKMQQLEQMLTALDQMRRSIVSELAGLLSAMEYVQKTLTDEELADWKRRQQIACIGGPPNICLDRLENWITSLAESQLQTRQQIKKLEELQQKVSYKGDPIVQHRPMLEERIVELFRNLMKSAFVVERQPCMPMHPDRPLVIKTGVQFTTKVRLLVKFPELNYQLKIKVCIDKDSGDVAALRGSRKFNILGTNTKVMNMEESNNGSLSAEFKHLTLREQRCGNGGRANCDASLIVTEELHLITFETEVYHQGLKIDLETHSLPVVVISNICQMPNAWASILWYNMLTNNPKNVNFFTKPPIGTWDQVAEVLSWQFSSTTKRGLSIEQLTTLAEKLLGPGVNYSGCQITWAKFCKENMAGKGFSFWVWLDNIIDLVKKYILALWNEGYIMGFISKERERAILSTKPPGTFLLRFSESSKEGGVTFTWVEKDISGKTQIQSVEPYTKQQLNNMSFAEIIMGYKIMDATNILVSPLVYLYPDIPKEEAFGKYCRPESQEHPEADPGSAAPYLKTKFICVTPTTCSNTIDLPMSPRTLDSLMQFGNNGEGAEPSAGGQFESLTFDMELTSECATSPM
Summary of the method: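 Fluorescence intensity of 6-FAM-labelled reporter fragments, separated by capillary electrophoresis after RT-PCR, gave the signal. Cells were HepG2 transfected with cis-element reporter units and treated 24 h; fitting was bidirectional relative to DMSO.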

| SMILES | outcome |
| --- | --- |
| NC(N)=NC(N)=NCCc1ccccc1 | inactive |
| CCC(=O)OC/C=C(\C)CCC=C(C)C | inactive |
| C/C=C(\C)C(=O)OC/C=C(\C)CCC=C(C)C | inactive |
| S=c1[nH][nH]c(=S)s1 | inactive |
| CC(C)Cc1ccc(C(C)C(=O)O)cc1 (stereo not drawn) | inactive |
| NC(=O)c1cnccn1 | inactive |
| CC1=CC(C)C(C=O)C(C)C1 (stereo not drawn) (tested in a mixture with another compound) | inactive |
| CC(C)(C)C1CCC(O)CC1 (stereo not drawn) | inactive |
| CCCCOC(=O)C(C)OC(=O)CCC (stereo not drawn) | inactive |
| O=C(O)c1ccc(C(=O)O)c(C(=O)O)c1 | inactive |
| CC(CCO)CC(C)(C)C (stereo not drawn) | inactive |
| O=S(=O)(O)CCCN1CCOCC1 | inactive |
| CCO[Si](CCC#N)(OCC)OCC | inactive |
| CC(=O)N(C)C | inactive |
| O=c1cc(-c2ccc(O)cc2)oc2cc(O)cc(O)c12 | inactive |
| CC1=CC(O)CC(C)(C)C1 (stereo not drawn) | inactive |
| CCC(=O)OCC=Cc1ccccc1 | inactive |
| CCCCC1CCCCC(=O)O1 (stereo not drawn) | inactive |
| CCCCCCCCCO | inactive |
| CC(C)(O)CCc1ccccc1 | inactive |
| CN(C)CCC=C1c2ccccc2CCc2ccccc21 | inactive |
| O=C(O)CS | inactive |
| CC(C)(CO)CO | inactive |
| CCCCOCCOCCO | inactive |
| Brc1cc(Br)cc(Br)c1 | inactive |
| CC(C)Cc1ccccc1 | inactive |
| COc1ccc(OC)cc1 | inactive |
| Nc1ccc(O)c(N)c1 | inactive |
| CCCC1CCC(=O)CC1 | inactive |
| N=C1N=C(N)c2ccccc21 | inactive |

test system: not listed separately; test: ATG_TA_CIS: Attagene CIS-FACTORIAL HepG2 Assay for human TA Basal Promoter (AID 2282964); details: HepG2 Attagene CIS-factorial TA basal promoter reporter; actives raise or lower the signal
Summary of the method: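 Cis-factorial format in HepG2: reporters report endogenous factors, not chimeric Gal4 fusions. After 24 h treatment, reporter transcripts were measured by RT-PCR-capillary electrophoresis fluorescence, analysed bidirectionally versus DMSO.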

| SMILES | outcome |
| --- | --- |
| NC(N)=NC(N)=NCCc1ccccc1 | inactive |
| CCC(=O)OC/C=C(\C)CCC=C(C)C | inactive |
| C/C=C(\C)C(=O)OC/C=C(\C)CCC=C(C)C | inactive |
| S=c1[nH][nH]c(=S)s1 | inactive |
| O=C1OC2(c3ccc(O)cc3Oc3cc(O)ccc32)c2ccccc21 | inactive |
| NC(=O)c1cnccn1 | inactive |
| CC1=CC(C)C(C=O)C(C)C1 (stereo not drawn) (tested in a mixture with another compound) | inactive |
| CC(C)(C)C1CCC(O)CC1 (stereo not drawn) | inactive |
| CCCCOC(=O)C(C)OC(=O)CCC (stereo not drawn) | inactive |
| O=C(O)c1ccc(C(=O)O)c(C(=O)O)c1 | inactive |
| CC(CCO)CC(C)(C)C (stereo not drawn) | inactive |
| O=S(=O)(O)CCCN1CCOCC1 | inactive |
| CCO[Si](CCC#N)(OCC)OCC | inactive |
| C=C(C)C(=O)OCCC(C)OC(=O)C(=C)C (stereo not drawn) | inactive |
| CC(=O)N(C)C | inactive |
| O=c1cc(-c2ccc(O)cc2)oc2cc(O)cc(O)c12 | inactive |
| CC1=CC(O)CC(C)(C)C1 (stereo not drawn) | inactive |
| CCC(=O)OCC=Cc1ccccc1 | inactive |
| CCCCC1CCCCC(=O)O1 (stereo not drawn) | inactive |
| CCCCCCCCCO | inactive |
| CC(C)(O)CCc1ccccc1 | inactive |
| CN(C)CCC=C1c2ccccc2CCc2ccccc21 | inactive |
| CC(C)(CO)CO | inactive |
| CCCCOCCOCCO | inactive |
| Brc1cc(Br)cc(Br)c1 | inactive |
| CC(C)Cc1ccccc1 | inactive |
| COc1ccc(OC)cc1 | inactive |
| Nc1ccc(O)c(N)c1 | inactive |
| CCCC1CCC(=O)CC1 | inactive |
